# Rows were chosen to be rich in hits. Some 7% of all compounds tested hit in one or more screens of this group.
# KAT2A inh: blocks human GCN5L2 histone acetyltransferase; Q92830; GCN5L2 HAT assay, ThioGlo1 CoA-SH fluorescence; Potency, µM (highest dose often 58.9 µM), inactives show at the top dose activity change, negative = inhibition, hits mostly inhibitors; 390,000 compounds, 0.21% hits; note: potency is the fitted concentration of half-maximal effect; % is set by controls: 0 for no effect and ±100 for the full control effect
#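 Compounds, pin-transferred from DMSO stocks, meet 20nM GCN5L2 for 15 min before the reaction begins with H3(1-25) peptide (75uM) and acetyl-CoA (70uM). Thiol-reactive ThioGlo1 reports CoA release over 20 min at room temperature.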
# PI5P4K alpha inh: inhibitors of human PI5P4K alpha. max response, %. PI5P4Kalpha enzyme, ADP-Glo luminescence, 60 min; active compounds read low. 330,000 compounds, 1.2% hits. P48426; active = max response of -50% or lower; inconclusive = between -30% and -50%; inactive = -30% or higher; note: value at the top dose of about 77 µM; % is set by controls: 0 for no effect and ±100 for the full control effect
#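 PI5P4Kalpha ADP-Glo assay; 5 microM ATP final; 60 min RT reaction; HEPES pH 7.4/EGTA/CHAPS, 5% DMSO; controls lacking substrate or enzyme; luminescent end-point.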
# HP1b binding inh: HP1-beta chromodomain-methylated histone interaction inhibition; P83916; AlphaScreen HP1-beta / biotin-H3K9me3 peptide binding; Potency, µM (top dose mostly 114 µM), for the others: at the highest dose activity change, negative = inhibition, actives largely listed as inhibitors; 390,000 compounds, 0.56% hits; note: potency is the fitted concentration of half-maximal effect; nearly all actives have a fitted effect of over 70% in size
#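 HP1-beta protein (50 nM final) preincubated 30 min at room temperature with biotinylated H3(1-18)K9me3 peptide (50 nM) in PBS pH 7.4, 0.01% Tween-20, then compound added for 30 min. AlphaScreen streptavidin donor/nickel chelate acceptor beads (10 ug/mL final), 30 min dark, luminescence read.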
# PLK1 PBD inh: PLK1 (human) polo-box domain binding inhibition; Potency, µM, for the others: max response, negative = inhibition, hits mostly inhibitors; P53350; AID 720504; Plk1 PBD binding of FITC phosphopeptide, fluorescence polarization; 360,000 compounds, 2.8% hits; note: potency is the fitted concentration of half-maximal effect; series mostly up to about 57 µM; % is set by controls: 0 for no effect and ±100 for the full control effect; nearly all actives have a fitted effect of over 65% in size
# JMJD2A Tudor inh: blocks the human JMJD2A Tudor domain | AlphaScreen JMJD2A-Tudor / H3K4me3 peptide binding | O75164 | 390,000 compounds, 4.4% hits | Potency, µM (titrated, usually from 114 µM), inactives show top-dose activity change, negative = inhibition, hits mostly inhibitors | AID 504339; note: potency is the fitted concentration of half-maximal effect; % is set by controls: 0 for no effect and ±100 for the full control effect; nearly all actives have a fitted effect of over 50% in size
# BAZ2B block: inhibitors of human BAZ2B bromodomain; AID 504333; 360,000 compounds, 4.4% hits; Potency, µM (titrated, usually from 114 µM), without a hit: at the top dose activity change, negative = inhibition, most hits filed as inhibitors; AlphaScreen BAZ2B-H3K14Ac peptide displacement; note: potency is the fitted concentration of half-maximal effect; % is set by controls: 0 for no effect and ±100 for the full control effect; nearly all actives have a fitted effect of over 60% in size
#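 Inhibition is scored as reduced AlphaScreen emission. The BAZ2B/b-H3(5-23)K14Ac complex (50 nM each) in PBS pH 7.4, 0.01% Tween-20 meets compound (up to 110 uM) for 30 min at RT before bead addition.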
# * = called active by the depositor; ? = inconclusive; / = no result given; [ ] = dose if it differs, or a comment. Unless noted, calls come from the whole dose curve; as a rule, active = well fitted curve in the direction sought with a large enough effect; inconclusive = small, poorly fitted or top-dose-only effect, or another doubt; inactive = no such curve, though single readings can be large; an effect the other way counts as inactive or inconclusive.
SMILES,KAT2A inh,PI5P4K alpha inh,HP1b binding inh,PLK1 PBD inh,JMJD2A Tudor inh,BAZ2B block
CC(C)C[C@H]1CN([C@@H](Cc2ccc(O)cc2)CN2CCC[C@H]2CN2C(=O)C(=O)NC[C@@H]2Cc2ccccc2)C(=O)C(=O)N1CC1CCCCCC1,/,-6,/,-8%,/,/
Cc1[nH]n(-c2ccccc2)c(=O)c1C(c1ccc(C(=O)O)cc1)c1c(C)[nH]n(-c2ccccc2)c1=O,1%,-6,-1%,8.4µM*,-29%,-17%
COc1ccc(NC(=O)Cn2nnc(C(=O)NCc3cccs3)c2N)c(OC)c1,-9%,-22,-19%,24µM*,22µM*,-16%
c1ccc(CCC2Cc3ccccc3N2)cc1 (configuration not stated),0%,3,-10%,2%,56µM*,?
COC(=O)c1ccc(CSc2nc3c(cnn3-c3ccc(C)c(C)c3)c(=O)[nH]2)o1,-3%,3,-2%,27µM*,50µM*,-1%
CC(C)(C)c1cnnn1-c1ccc(C(=O)CCl)cc1,-17%,/,22%,6.7µM*,-21%,-20%
Cc1c(NC(=O)Nc2ccc([N+](=O)[O-])cc2)c(=O)n(-c2ccccc2)n1C,-3%,?,13%,9.5µM*,16µM*,-3%
COCCn1c(-c2ccc(Br)cc2)csc1=Nc1cccnc1,-3%,4,?,-25%,45µM*,11µM*
CCN(CC)C(=O)C1CCCN(C/C(C)=C/c2ccccc2)C1 (configuration not stated),-12%,/,?,-3%,1.6µM*,50µM*
CCOC(=O)C1=C(C)NC(C)=C(C(=O)OCC)C1C(=O)OCC(=O)NCc1ccco1,-4%,0,36%,-2%,-10%,/
COc1cc(OC)cc(C(=O)Nc2cccc3cccnc23)c1,-6%,-4,51%,-2%,26%,-5%
Cc1nnc(N/N=C/C(C)c2ccccc2)[nH]c1=O (configuration not stated),-5%,9,28%,3%,0.89µM*,-25%
Cc1ccc(-n2c(=O)c3c4c(sc3n(Cc3ccccc3F)c2=O)CCC4)cc1C,-2%,/,23%,/,8%,6%
C=CCn1c(SCc2n[nH]c(=S)n2-c2ccccc2)nnc1-c1ccccc1,-2%,6,37%,2%,11µM*,-13%
CCc1nnc(NC(=O)c2ccc(OC)c(S(=O)(=O)N3CCCC3)c2)s1,-1%,1,11%,4%,-2%,10%
O=C(NCC(=O)N(c1cccnc1)C(C(=O)NC1CCCCC1)c1ccccc1F)c1ccco1 (configuration not stated),-5%,-2,17%,-3%,?,-17%
COc1cc(/C=C/c2ccc3c([N+](=O)[O-])cccc3n2)ccc1OCC(=O)O,-20%,-14,45%,-8%,?,?
Cc1cccc(C)c1OCCCN1CCOCC1,-1%,5,-1%,-4%,-15%,-23%
COC(=O)c1ccccc1NC(=O)COC(=O)C1CCCCC1,-11%,-1,162%,-3%,111%,82%
COc1cccc(CN(C)CC(=O)Nc2sc3c(c2C#N)CCC3)c1OC,-14%,1,40%,-1%,-8%,79µM*
CCOC(=O)c1c(NC(=O)CSc2cn(CCNC(=O)c3ccc(OC)cc3)c3ccccc23)sc2c1CCC2,-12%,/,-12%,/,-34%,-39%
CCN(CC)c1ccc(N2C(=O)CSC2=S)cc1,8%,8,?,-11%,50µM*,-4%
CC1(C)CN=c2s/c(=C\c3ccc(Cl)cc3)c(=O)n2C1,2%,-18,13%,4.7µM*,-10%,?
CCC(CC)c1nnc(NC(=O)CS(=O)(=O)c2ccccc2)s1,0%,-9,-38%,9.5µM*,-4%,0%
O=c1c(S(=O)(=O)c2ccccc2)cn(Cc2ccc(F)cc2)c2cc(N3CCOCC3)c(F)cc12,-3%,/,25%,/,-3%,-2%
SMILES,KAT2A inh,PI5P4K alpha inh,HP1b binding inh,PLK1 PBD inh,JMJD2A Tudor inh,BAZ2B block
CC1(C(=O)Nc2nccs2)CCN1C(=O)CC(c1ccccc1)c1ccccc1 (configuration not stated),/,6,/,0%,/,/
COc1ccc(N2CCN(S(=O)(=O)CCNS(=O)(=O)c3ccccc3)CC2)cc1,-14%,-4,29%,-1%,8%,-3%
Nc1cccc(Cl)c1N1CCOCC1,-10%,-10,?,27µM*,20µM*,-1%
CC(=O)N(C(C)=O)N1C(=O)/C(=C/c2ccc(Cl)cc2)SC1=S,-2%,-17,10µM*,5.3µM*,11µM*,28µM*
COC(=O)C1=C(C(=O)OC)SC2(S1)C(C(=O)OC)=C(C(=O)OC)SC1=C2c2cc(C)ccc2NC1(C)C,-5%,?,-81%,3.4µM*,56µM*,?
CC(=O)NC(CC(=O)OCC(=O)c1c(N)n(C)c(=O)n(C)c1=O)c1ccccc1 (configuration not stated),-3%,-17,-12%,24µM*,13µM*,-18%
Cn1c(=O)c(C(=O)CN2CCCc3ccccc32)c(N)n(Cc2ccccc2)c1=O,-21%,-15,1%,-15%,?,-61%
CCOC(=O)C1(Cc2cccc(Cl)c2)CCCN(C(=O)c2cccc(C)n2)C1 (configuration not stated),-2%,6,38%,-8%,-2%,-9%
COC(=O)C1[C@H]2C(=O)N(Cc3cccs3)C[C@]23C=C[C@H]1O3 (some centres not stated),-2%,/,37%,-4%,-14%,-18%
CC(=O)c1csc(-c2cccc(-c3nc4ccc(Cl)cn4c3NC3CCCCC3)c2)c1,-10%,-2,-7%,-20%,?,56µM*
CC1(C)OC(c2ccccc2)=C/C(=C/C=C2C(=O)c3ccccc3C2=O)O1,-6%,-7,?,3%,3.2µM*,1.4µM*
COc1cc(/C=C/C(C)=O)cc(OC)c1OC,2%,-2,-16%,30µM*,-10%[11.4 µM],3%
O=c1c2sccc2[nH]c(=S)n1-c1ccccc1,-19%,10,25%,-13%,5.6µM*,-17%
O=C1CCc2cc(S(=O)(=O)NCc3ccc(F)cc3)cc3c2N1CC3,-3%,-13,20%,-1%,8%,-7%
O=C(c1ccc([N+](=O)[O-])s1)N1CCN(c2cccc(Cl)c2)CC1,-5%,-13,?,-14%,45µM*,25µM*
CCCNC(=O)C1(C)CCCN(C(=O)Cc2ccc(OC)c(OC)c2)C1 (configuration not stated),/,1,/,-8%,/,/
COCOCCn1cc(CN2CCS(=O)(=O)N(Cc3ccc(-c4ccc(F)cc4)cc3)C(C(C)C)C2=O)nn1 (configuration not stated),/,-2,/,2%,/,/
O=C(CSc1nc(-c2cccs2)nc2cc(=O)[nH]n12)Nc1ccccc1F,-2%,/,34%,/,?,?
COc1cccc(CNC(=O)CCS(=O)(=O)c2ccc3c(c2)CC(C)N3C(=O)C2CC2)c1 (configuration not stated),-2%,1,-2%,21µM*,-7%,-4%[57.1 µM]
Cc1cccc(NC(=O)CSc2nnc(CNC(=O)c3ccco3)o2)c1,-1%,-3,55%,2%,-2%,-11%

# High-throughput results deposited in PubChem by National Center for Advancing Translational Sciences (NCATS).
